These results are taken from the supplement of paper PMC9925115.

Structures are written as SMILES. Counter-ions that a name gives are not always drawn. ± gives the uncertainty stated by the source.

The test system of assay [1] is FLX1. In words: cell viability z-score within plate (CellTiter-Glo), mean of 3 biological replicates; higher = higher viability relative to plate (less growth inhibition). The note with it: 2 µM; time (hr): 120. On the procedure: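 FLX1 fibrolamellar carcinoma cells (DNAJB1-PRKACA fusion), 600 cells/well in 384-well plates, treated with a Selleck kinase inhibitor library (L1200) at 2 uM for 5 days (120 hr); viability by CellTiter-Glo. A z-score was computed within each plate and averaged over three biological replicates.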
In general terms: Cellular ATP, detected with luciferase, serves as a proxy for viable cell number.

Assay [2] deals with FLX1 + dox-induced PRKAR1A G325D. Nature of the assay: difference in log2 fold change of viability vs plate median (dox-induced PRKAR1A G325D minus uninduced); higher = compound less effective when PKA is inhibited. The note with it: concentration: not stated (2 or 5 uM); 5 days. On the procedure:
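For each plate a log2 fold change vs the plate median was derived, and the values without dox were subtracted from those with dox, averaged over three biological replicates.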

On to `CN1CC[C@H](c2c(O)cc(O)c3c(=O)cc(-c4ccccc4Cl)oc23)[C@H](O)C1` [Flavopiridol HCl], for which the “cell viability z-score within plate” value in assay [1] came out at 0.894 ± 0.42. In addition, in assay [2], the “difference in log2 fold change of viability” value (“difference in log2 fold change” below) stood at 0.222.

Take `O=c1ccc2ccc(O)c(O)c2o1` [Daphnetin]: the “cell viability z-score within plate” value in assay [1] came to 1.53 ± 0.8. The “difference in log2 fold change” value in assay [2] is -0.062.

Turning to `C#Cc1cccc(Nc2ncnc3cc(OCCOC)c(OCCO)cc23)c1`, in assay [1], the “cell viability z-score within plate” value was -0.584 ± 1.3. The “difference in log2 fold change” value in assay [2] is -0.763.

With `COc1cc2c(Oc3ccc(NC(=O)C4(C(=O)Nc5ccc(F)cc5)CC4)cc3F)ccnc2cc1OCCCN1CCOCC1`, the “cell viability z-score within plate” value in assay [1] was -0.77 ± 2.3. Moreover, in assay [2], the “difference in log2 fold change” value is -0.0914.

For the compound `Cc1cnc(Nc2ccc(N3CCN(C)CC3)cc2)nc1Nc1cccc(S(=O)(=O)NC(C)(C)C)c1`, the “cell viability z-score within plate” value in assay [1] is 0.0181 ± 0.39. Also, the “difference in log2 fold change” value in assay [2] was -0.303.

For `COc1cc(Nc2ncc(F)c(Nc3ccc4c(n3)NC(=O)C(C)(C)O4)n2)cc(OC)c1OC` [R406 (free base)], the “cell viability z-score within plate” value in assay [1] was found to be 0.533 ± 0.55. In addition, the “difference in log2 fold change” value in assay [2] was -0.334.

With `Cc1ccc(C(=O)Nc2cccc(C(F)(F)F)c2)cc1Nc1nc(-c2cccnc2)nc2c1cnn2C`, in assay [1], the “cell viability z-score within plate” value is -0.436 ± 0.34. Moreover, in assay [2], the “difference in log2 fold change” value stood at 0.868.

Turning to `CCc1ccc(/C=C2/SC(=S)NC2=O)cc1`, the “cell viability z-score within plate” value in assay [1] is 0.872 ± 0.44. For the same compound, the “difference in log2 fold change” value in assay [2] came out at 0.116.

Consider `C=CC(=O)Nc1cccc(Nc2nc(Nc3ccc(N4CCN(C(C)=O)CC4)cc3OC)ncc2C(F)(F)F)c1` [Rociletinib (CO-1686, AVL-301)], for which the “cell viability z-score within plate” value in assay [1] was -0.855 ± 0.71. For the same compound, the “difference in log2 fold change” value in assay [2] was -0.172.

On to `CC(C)(C)c1nc(-c2cccc(NS(=O)(=O)c3c(F)cccc3F)c2F)c(-c2ccnc(N)n2)s1`, for which the “cell viability z-score within plate” value in assay [1] worked out at 0.0787 ± 0.036. For the same compound, the “difference in log2 fold change” value in assay [2] was determined as 0.264.

As to `O=C1NC(=O)/C(=C/c2ccc(-c3ccc(F)cc3O)o2)S1`, in assay [1], the “cell viability z-score within plate” value was found to be 1.21 ± 0.57. Moreover, in assay [2], the “difference in log2 fold change” value is -0.649.

In the case of `CN1CCC(COc2cnc(-c3cccc(Cn4nc(-c5cccc(C#N)c5)ccc4=O)c3)nc2)CC1`, the “cell viability z-score within plate” value in assay [1] is -0.645 ± 0.46. The “difference in log2 fold change” value in assay [2] is -0.973.
